Where “and” joins values, the source holds several entries; their conditions need not be identical. Identical values can stand only once. Results filed as inconclusive are left out. Entries that show only a call come without a potency. Calls of active or inactive are those of the source. Calls follow the shape of the dose curve; as a rule, active = well fitted curve in the direction sought with a large enough effect; inconclusive = small, poorly fitted or top-dose-only effect, or another doubt; inactive = no such curve, though single readings can be large; an effect the other way counts as inactive or inconclusive.
Columns and labels:
[1] = P-glycoprotein substrates identified in KB-3-1 adenocarcinoma cell line, qHTS therapeutic library screen (AID 1346986); also: nearly all actives have a fitted effect of over 60% in size;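 also: potency is for cytotoxicity meaning loss of cell viability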
How it was run: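 KB-3-1 parental and colchicine-selected P-gp-overexpressing KB-8-5-11 cells (colchicine omitted during assay), 500 cells/well, dosed in dose-response for 72 h at 37 °C; CellTiter-Glo luminescence. Cytotoxic: curve class -1.1 to -2.4, max response >50%, AC50 < 10 uM.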

[2] = P-glycoprotein substrates identified in KB-8-5-11 adenocarcinoma cell line, qHTS therapeutic library screen (AID 1346987); also: nearly all actives have a fitted effect of over 65% in size
How it was run: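 KB-8-5-11, a colchicine-selected P-gp-overexpressing KB-3-1 subline, was grown without colchicine for the assay. Cells were seeded at 500 cells/well, dosed in concentration-response and incubated 72 h at 37 degree C, 5% CO2. Viability was read by CellTiter-Glo luminescence.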
Potency is read from the fitted curve at half-maximal effect.

SMILES | Potency [1] | Potency [2] | outcome [1] | outcome [2]
O=c1[nH]ccc2cc(OC3CCNCC3)ccc12 | inactive | inactive | – | –
C=C(C(=O)O)C1CC2=C(C)CCCC2(C)C[C@@H]1O (some centres not stated) | inactive | inactive | – | –
O=C1NC(Cc2c[nH]c3ccccc23)C(=O)NC1Cc1cnc[nH]1 (configuration not stated) | inactive | inactive | – | –
CCCCNc1ncc2c(-c3ccc(F)cc3)nn(CC3CCC(N)CC3)c2n1 (configuration not stated) | 2000 nM (active) | 1.78 µM (active) | – | –
CC1=C2C[C@H]3O[C@@]3(C)CCC3O[C@@]3(C)C[C@@]2(O)OC1=O (some centres not stated) | inactive | inactive | – | –
CC(C)(O[C@@H]1O[C@H](CO)[C@@H](O)[C@H](O)[C@H]1O)C(OC(=O)/C=C\c1ccc(O)cc1)C(=O)OCc1ccc(O[C@@H]2O[C@H](CO)[C@@H](O)[C@H](O)[C@H]2O)cc1 (some centres not stated) | inactive | inactive | – | –
C=C1C[C@]23C[C@H]1CC[C@H]2[C@@]1(C)CCC[C@@]2(C)C(=O)O[C@@H]([C@@H]3O)[C@@H]12 | inactive | inactive | – | –
C=CC(C)(C)c1[nH]c2cc3c(cc2c1CC1NC(=O)C2=CCCN2C1=O)C=CC(C)(C)O3 (configuration not stated) | inactive | inactive | – | –
Cc1cc(OCc2nc(-c3ccccc3Cl)cs2)ccc1OCC(=O)O | inactive | inactive | – | –
CC1CCN(C(=O)CC#N)CC1N(C)c1ncnc2[nH]ccc12 (configuration not stated) | inactive | inactive | – | –
C[C@@H]1O[C@@H](O[C@H]2[C@H](O[C@H]3CC[C@@]4(C)C(CC[C@]5(C)C4CC=C4[C@@H]6CC(C)(C)CC[C@]6(C(=O)O[C@@H]6OC[C@H](O)[C@H](O)[C@H]6O[C@@H]6O[C@@H](C)[C@H](O[C@@H]7O[C@H](CO)[C@@H](O)[C@H](O)[C@H]7O)[C@H](O)[C@H]6O)[C@H](O)C[C@]45C)C3(C)C)O[C@H](CO)[C@@H](O[C@@H]3OC[C@@H](O)[C@H](O)[C@H]3O)[C@@H]2O)[C@H](O)[C@H](O)[C@H]1O (some centres not stated) | – | – | inactive [at 9.29 µM] | inactive [at 9.29 µM]
COc1ccc(C2(O)c3ccccc3NC(=O)C2O)cc1 (configuration not stated) | inactive | inactive | – | –
CNC(=O)c1cccc(-c2ccc3c(N4CCOC[C@@H]4C)nc(N4CCOC[C@@H]4C)nc3n2)c1 | 920 nM (active) | 366 nM (active) and 580 nM (active) | – | –
COc1cc(N2CCOCC2)ccc1Nc1ncc(Cl)c(Nc2ccccc2NS(C)(=O)=O)n1 | 2060 nM (active) | 1.64 µM (active) | – | –
NC(=O)c1csc(C2OC(CO)C(O)C2O)n1 (configuration not stated) | inactive | inactive | – | –
CC(C)C1=CC2C(CC[C@]2(C)O)[C@](C)(O)CC1 (some centres not stated) | inactive | inactive | – | –
CC1(C)CC[C@]2(C(=O)O)CC[C@]3(C)C(=CCC4[C@@]5(C)CC[C@H](O[C@@H]6O[C@H](C(=O)O)[C@@H](O[C@@H]7OC[C@@H](O)[C@H](O)[C@H]7O)[C@H](O)[C@H]6O)C(C)(C)C5CC[C@]43C)C2C1O (some centres not stated) | inactive | inactive | – | –
CC(C)(C)C(=O)CN1C(=O)[C@H](NC(=O)Nc2cccc(C(=O)O)c2)CN(C2CCCCC2)c2ccccc21 | inactive | inactive | – | –
Cn1c2ccc(F)cc2c2c(C(=O)N3CCCC3)cn(-c3ccccc3)c(=O)c21 | inactive | inactive | – | –
C[C@@H]1C[C@H]2O[C@@H]2/C=C\C=C\C(=O)Cc2c(Cl)c(O)cc(O)c2C(=O)O1 | 2860 nM (active) | 438 nM (active) and 5.7 µM (active) | – | –
CCOc1ccc(NC(=S)N2CCC(C(O)(c3ccccc3)c3ccccc3)CC2)cc1 | inactive | inactive | – | –

Source: PubChem BioAssay (NCATS)
